Measured values as given in the supplement of paper PMC3334620.
The full ranking holds about 33,000 sequences; the median of “E-score (-0.5 to 0.5)” is about -0.012, and the highest 2% start at about 0.27. The sample holds the highest values, similar sequences and a random draw of the others, so the mix is not that of the screen.

What follows are sequences tested against T1, Vhr1 (UniProt P40522) (assay: PBM E-score (8-mer binding enrichment) (E-score (-0.5 to 0.5)); higher = stronger / more preferred TF binding). Conditions: protein concentration: 200 nM; construct: GST-full length.
T1 sequence: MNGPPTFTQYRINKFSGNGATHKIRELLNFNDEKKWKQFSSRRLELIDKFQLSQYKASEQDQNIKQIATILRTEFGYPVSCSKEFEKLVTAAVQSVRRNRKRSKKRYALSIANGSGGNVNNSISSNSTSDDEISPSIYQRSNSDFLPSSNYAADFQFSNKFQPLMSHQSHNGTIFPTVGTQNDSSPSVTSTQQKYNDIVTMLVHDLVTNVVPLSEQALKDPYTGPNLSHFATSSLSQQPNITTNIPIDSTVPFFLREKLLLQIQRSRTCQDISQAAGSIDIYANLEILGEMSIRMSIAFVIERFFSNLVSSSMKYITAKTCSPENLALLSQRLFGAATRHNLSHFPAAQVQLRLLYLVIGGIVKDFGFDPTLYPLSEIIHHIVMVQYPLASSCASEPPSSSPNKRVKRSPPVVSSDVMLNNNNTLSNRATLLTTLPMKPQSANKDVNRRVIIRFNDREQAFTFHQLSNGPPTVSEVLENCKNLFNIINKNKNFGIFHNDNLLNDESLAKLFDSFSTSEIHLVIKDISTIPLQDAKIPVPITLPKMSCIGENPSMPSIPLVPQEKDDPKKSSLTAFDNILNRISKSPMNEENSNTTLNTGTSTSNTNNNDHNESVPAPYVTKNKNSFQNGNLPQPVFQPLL
How it was run: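 Yeast transcription factors carrying a GST tag, as full-length proteins or DNA-binding domains, were produced by PURExpress in vitro transcription/translation. About 100-200 nM protein was applied to universal all-10-mer Agilent arrays, double-stranded by primer extension on fresh or once-stripped slides. Bound protein was detected with fluorescent anti-GST, and scans were normalised with masliner. The Universal PBM Analysis Suite gave each ungapped eight-base word, pooled with its reverse complement, an E-score, a modified Wilcoxon-Mann-Whitney statistic.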

Sequence | PBM E-score
GCTGAGCC | 0.28
GAGATTCA | 0.0192
TCGAATCA | 0.253
AGTACACG | 0.0779
ACCCACCC | 0.397
ATGTGTCG | 0.29
GGGATTTA | -0.29
GAACCTGA | 0.0239
AGTGTACG | 0.163
ATGATTTC | 0.249
CTACTTCC | -0.0528
GCCCGCCC | 0.137
CAGGGTGA | 0.114
CCCGTGAA | -0.0611
AAAGTAGG | -0.0386
AATCATGT | 0.389
ATCCAGGG | -0.0888
CGCCCGAC | 0.342
AGAGCGCC | -0.134
CCCGCGGG | 0.102
CGGAACCA | 0.343
GGAATGCA | 0.0844
ATAGTCTG | -0.0734
CATAGAAA | 0.102

Sequence | PBM E-score
AGGACTGC | -0.19
ACCCATGC | 0.273
CAGGAGTA | -0.00382
TAGTCAAA | 0.117
ACTATGAC | 0.286
CATCATAC | 0.216
CGTCACTA | 0.0865
CGCGCGCA | 0.259
GCTGGTAA | -0.148
TGCAGCAA | 0.114
GAAGCACA | -0.00604
AAGAGTCA | 0.422
CGTGTCTA | 0.124
CACACCTG | 0.207
AATCATTA | 0.222
CCTGACTA | 0.391
ATATCATA | 0.216
GCACTACC | -0.0106
ACTGACTA | 0.295
CATCATCC | 0.119
GGGCTTGA | -0.125
CTTATCGC | -0.0118
GTAGGGTA | 0.0298
CATATCGG | 0.0424

Sequence | PBM E-score
AACGAGTT | -0.117
CCATTCGC | 0.109
GATCATCC | 0.141
CCTTGACC | -0.111
ATGATTCA | 0.443
ATTAGTTG | 0.0201
CCCTAGCC | -0.184
CGGCCAAC | 0.0556
CGAGCAGA | 0.0217
AGACATAT | 0.16
ATATATCC | 0.273
CGTCACTC | -0.0595
CCCGTCGG | 0.065
ATAATATA | 0.3
CAACAACG | 0.087
CCACGTCA | -0.165
GGTCACAC | 0.0719
CGGTCATA | -0.0676
AATGGTTC | 0.212
AACTGGGC | -0.165
ACTCCCTG | 0.276
ACGAGTTG | 0.0198
GGACTAAA | -0.248
AAGAAGCT | -0.191

Sequence | PBM E-score
ATCTGATC | 0.085
CGCACACA | 0.134
GGTCGCGA | 0.194
CTGACTGC | 0.298
GAGGGTGA | 0.153
AAGAAAGT | -0.0406
AGGATCCA | 0.0343
AGAACTGA | -0.183
GCCCCACC | 0.265
AACTCAGA | 0.0696
CGTGACGA | 0.00499
CAGCGCAC | -0.152
CCCGAGTA | 0.184
ATCAGAAC | 0.0119
CGCACCAG | 0.302
GGAAACGA | 0.0811
ATTGTTTC | 0.217
AGAATAGG | 0.026
GCAGCCCA | 0.0376
ATTAGTCC | 0.122
CGCGGGCC | 0.187
GGTCACGA | 0.09
